# Only some compounds are listed: those with a hit (about 5% of all), similar ones and a draw of the others.
# CHT PAM: allosterically activates the human high affinity choline transporter. Q9GZV3. CHT-expressing cells, membrane potential dye, choline EC20; hits give high values; LV-AA mutant CHT in HEK293 cells. 310,000 tested, 0.49% active. B-score at 10 µM;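 active means initial fluorescence not abnormally high and integrated response B-score, plate-corrected, over 3 SD above library mean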
# Target sequence (Q9GZV3 whole entry, looked up): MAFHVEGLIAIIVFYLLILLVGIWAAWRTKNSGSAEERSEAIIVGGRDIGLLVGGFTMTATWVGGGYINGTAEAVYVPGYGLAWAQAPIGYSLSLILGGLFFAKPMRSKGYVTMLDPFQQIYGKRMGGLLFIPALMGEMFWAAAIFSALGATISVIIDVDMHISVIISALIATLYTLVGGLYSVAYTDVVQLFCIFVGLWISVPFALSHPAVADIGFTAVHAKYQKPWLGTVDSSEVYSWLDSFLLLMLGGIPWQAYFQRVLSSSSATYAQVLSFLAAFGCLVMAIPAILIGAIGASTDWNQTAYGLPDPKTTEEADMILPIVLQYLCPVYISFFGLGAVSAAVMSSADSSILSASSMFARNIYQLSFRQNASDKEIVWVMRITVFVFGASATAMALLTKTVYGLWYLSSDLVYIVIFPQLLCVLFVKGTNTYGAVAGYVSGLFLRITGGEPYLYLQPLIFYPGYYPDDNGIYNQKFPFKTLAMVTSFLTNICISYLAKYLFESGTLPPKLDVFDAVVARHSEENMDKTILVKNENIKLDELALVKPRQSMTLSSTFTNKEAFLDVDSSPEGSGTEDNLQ
# PREPL inhibitor: inhibits the human prolyl oligopeptidase-like enzyme; Q4J6C6; recombinant PREPL, fluorescence polarization activity-based probe; inhibition, % at 5.96 µM; 320,000 tested, 0.68% active; in the data active means inhibition above about 43%;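 further: 0% = enzyme with DMSO and 100% = wells lacking enzyme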
# AI-2 QS mod: modulates the Vibrio harveyi AI-2 quorum sensing system; Vibrio harveyi JMH597 AI-2 luminescence/OD600 ratio, 9 h; hits give low values; strain lacks LuxN and CqsS sensors; 0 = neutral-control median; activity change, % at 7.5 µM; 300,000 tested, 0.4% active; AID 2094; in the data active means activity change below about -75%, passing the limit was not always enough; inconclusive means no clear call, values can overlap the other calls;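 further: luminescence divided by OD600 gain over 9 h not by final OD600 alone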
# CHT inh: inhibitors of human choline transporter CHT; 310,000 tested, 0.86% active; B-score at 10 µM; CHT-expressing cells, membrane potential dye, choline response; hits give low values; Q9GZV3;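 active means B-score over 3 SD under the library average, and starting fluorescence ratio not unusually high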;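 further: choline stimulus applied at its EC90 after an EC20 pre-addition; B-score computed on integrated fluorescence ratio after choline addition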
# ALR inh: inhibitors of human sulfhydryl oxidase ALR; P55789; purified ALR, DTT oxidation, H2O2 HRP-luminol luminescence; inhibition, % (test concentration not listed); 290,000 tested, 3.8% active; AID 485317;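 active means mean replicate inhibition above about 79%, with every replicate also reaching it, limit read from the data; inconclusive means only one of the two criteria met; inactive means mean below limit and not every replicate reaching it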
# CHT block conf: confirmation of human choline transporter CHT inhibitors; shares compounds with CHT inh; 2,400 tested, 70% active; CHT activity remaining % of control (hits give low values), % at 10 µM; CHT-expressing cells, choline membrane potential dye; LV-to-AA substituted CHT, HEK293 cells;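 active means choline transporter activity left, mean of duplicates at 10 µM, below buffer-only control mean minus 3 SD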;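 further: depolarization triggered by choline at its EC90 following an EC20 pre-addition; 0% = hemicholinium-3 full block and 100% = buffer-only control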
# HEK293 MPD ctr: CHT inhibitor counter-screen hit in parental HEK293 cells; membrane potential dye, choline response; active = decrease or increase beyond buffer ±3SD; shares compounds with CHT inh; membrane potential ratio readout (active if shifted either direction beyond buffer ±3SD; no single direction) at 10 µM; 2,400 tested, 4% active;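 further: parental cells lack the transporter so any hit is non-specific; ratio is peak minus trough fluorescence over baseline after EC90 choline challenge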
# Numbers without * were called inactive; i = inactive; ? = inconclusive; . = not tested or not shown.
SMILES,CHT PAM,PREPL inhibitor,AI-2 QS mod,CHT inh,ALR inh,CHT block conf,HEK293 MPD ctr
O=C(CCCn1cnc([N+](=O)[O-])n1)Nc1cccc(O)c1,i,21,29,i,1,.,.
COc1ccc(C2=NS(=O)(=O)N(C)C(C(=O)NC3CCCC3)=C2)cc1OC,i,-14,17,i,-1,.,.
Cc1cc(C)cc(NC(=O)CN2CCN(c3ccccc3)CC2)c1,i,18,25,i,22,.,.
CCC(CC)c1nnc(NC(=O)c2c(C)nn(Cc3ccccc3Cl)c2C)s1,i,-2,6,-5.1*,4,i,i
CC1CCC(NC(=O)c2ccc(NC3=NC4CS(=O)(=O)CC4S3)cc2)CC1 (stereo unspecified),i,2,6,-6*,-4,34%*,i
O=C(NCCCN1CCOCC1)c1ccc(NS(=O)(=O)c2cccc([N+](=O)[O-])c2)cc1,i,5,13,i,2,.,.
CCOc1ccc(C2NC(=O)c3sc(=S)n(-c4ccccc4)c3N2)cc1 (stereo unspecified),i,-6,3,-4.9*,81*,i,i
CCCn1c2ccccc2c2cnn(CC(=O)NCCCN3CCN(c4ccccc4)CC3)c(=O)c21,i,-37,.,-9.9*,42,23%*,i
COc1ccc(OCCC(=O)Nc2ccccc2)cc1,i,-4,-13,i,-7,.,.
CCOc1ccc(NC(=O)CSc2ccccc2N)cc1,i,-4,7,i,.,.,.
COc1cc(OC)cc(-c2c(-c3ccc(F)cc3)c3cc(-c4ccc(SC)cc4)ccc3n2C)c1,.,6,.,.,17,.,.
O=C(CCCSc1nc2ccccc2s1)NC1=NCCS1,i,-2,19,-15*,24,4.3%*,i
O=C(CSc1ccccn1)N1CCN(c2ncc(C(F)(F)F)cc2Cl)CC1,i,19,11,-5.3*,-4,i,i
CCOP(=O)(OCC)C(Nc1ccccc1)c1ccccc1C(F)(F)F (stereo unspecified),i,0,23,i,13,.,.
Cc1ccc(S(=O)(=O)N2[C@@H](c3ccc(Cl)cc3)C(C(=O)O)=CC[C@H]2c2ccc(Cl)cc2)cc1,i,3,.,-5.7*,9,62%*,i
COc1ccc(-c2nc(CN3CCN(c4ncnc5ccccc45)CC3)c(C)o2)c(OC)c1,i,1,7,-5.1*,.,52%*,i
CC1(C)CC(=O)C=C(Nc2cccc(Cl)c2Cl)C1,i,0,13,-5*,13,63%*,i
CCOC(=O)c1c(C)[nH]c(C(=O)OCC(=O)Nc2ccc(OCC)cc2)c1C,i,5,24,i,54,.,.
Cc1cccc(-n2ccnc2SCC(=O)c2c(N)n(C3CC3)c(=O)[nH]c2=O)c1C,.,19,.,.,-3,.,.
CCCCNC(=O)C1c2ccccc2Oc2ccccc21,i,-9,15,i,-4,.,.
COc1ccccc1OCCNC(=O)c1ccc(S(=O)(=O)N(C)C)cc1,i,5,-6,i,-5,.,.
CCC(CO)Oc1cc(NCc2ccncc2)c2ncn(C(C)C)c2c1 (stereo unspecified),.,3,.,.,2,.,.
CCCc1cc(C(=O)NNC(=S)NCc2ccccc2)cs1,i,12,?,-8.2*,36,54%*,i
Cn1c(CN2CCN(CCO)CC2)c(C#N)c2ccccc21,i,-47,25,-5.3*,-1,41%*,i
Cc1cc(NC(=O)Nc2cccc(Cl)c2)n(-c2ccccc2)n1,i,10,23,i,-8,.,.
SMILES,CHT PAM,PREPL inhibitor,AI-2 QS mod,CHT inh,ALR inh,CHT block conf,HEK293 MPD ctr
Cc1cc(C)n2c(SCC(=O)NC3CCCCC3C)nnc2n1 (stereo unspecified),i,-6,21,-5.4*,4,70%*,i
CN(C)c1ccc(-c2cc3ccccc3c(=O)o2)cc1,.,27,.,.,12,.,.
Cc1cc(Nc2cccc(Br)c2)c2ccccc2n1,i,28,10,i,-28,.,.
O=C(N/N=C/c1ccccc1O)c1ccncc1,i,-3,5,i,-2,.,.
Cc1cccn2c(=O)c(C=O)c(N3CCCCCC3)nc12,i,20,-1,-6.4*,8,i,i
CC(C)CC(=O)Nc1ccc(C(=O)COC(=O)C2=COCCO2)cc1,i,-3,43,i,-2,.,.
O=C(O)c1cc([N+](=O)[O-])ccc1Nc1ccccc1,i,17,25,i,9,.,.
CCCOc1ccc(C(=O)NNC(=S)NC(=O)c2ccccc2)cc1,i,6,-213*,-6.6*,22,55%*,i
COc1ccc(NC(=O)c2ccco2)c2ccccc12,i,.,18,i,-28,.,.
NC(=O)CC(NC(=O)c1ccc(Br)cc1)c1ccc(N2CCCCCCC2)c([N+](=O)[O-])c1 (stereo unspecified),i,12,17,-5.3*,4,65%*,i
CCOC(=O)c1sc(=S)n(-c2ccccc2)c1N(C(C)=O)C(C)=O,i,2,16,-6.2*,3,65%*,i
Cc1ccc(SCC2=NN(c3nc(C)cc(C)n3)C(=O)C2)cc1,i,6,29,-6.5*,10,23%*,i
O=C(O)c1ccccc1NS(=O)(=O)c1cccc(-n2sc3ccccc3c2=O)c1,i,8,10,-6.4*,98*,22%*,i
CC(C)c1nnc(NC(=O)c2nc(S(=O)(=O)Cc3ccccc3)ncc2Cl)s1,i,5,-22,-7.7*,98*,3.0%*,i
CC(C)OC(=O)c1ccc(N)cc1,i,-5,-9,i,14,.,.
CCOC(=O)C1(Cc2ccccc2C)CCCN(C(=O)c2cc(C3CC3)[nH]n2)C1 (stereo unspecified),i,2,17,-6.3*,-4,i,i
COc1ccc(C(=O)CSc2nnc(-c3ccccn3)n2Cc2ccco2)cc1,i,-9,5,i,30,.,.

# Assay outcomes deposited in PubChem BioAssay by several laboratories.
